“And” between values parts separate entries of the source, which are not always exact repeats. Identical values can stand only once. In all, about 5,500 compounds went through this assay and about 2,000 (36%) were called active. Not shown: some 18% with an inconclusive outcome. No stated cut-off is given here; in the data, active means normalized growth mostly below about 0.91 (no sharp cut-off); inconclusive means no clear call, values can overlap the other calls; inactive means mostly above about 0.92. The list shows a part of the results.
Assay: chemical genetic growth profiling, strain panel (AID 1159580);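 further: tested at 20 µM; growth read once vehicle control cultures reached saturation at 30 °C; 1 = growth at the plate median or of vehicle wells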
Details: S. cerevisiae deletion strains, growth OD

Measured: normalized growth

CC1CCCC(C)N1NC(=O)c1ccc(Cl)c(S(N)(=O)=O)c1 (stereo unspecified)
inactive: locus YAL013W, strain DEP1, stronger effect = lower value 1 | locus YAL021C, strain ccr4, stronger effect = lower value 1 | locus YAL026C, strain drs2, stronger effect = lower value 1.03 | locus YAL030W, strain snc1, stronger effect = lower value 0.989 | locus YBL061C, strain skt5, stronger effect = lower value 1.02 | locus YBR009C, strain hhf1, stronger effect = lower value 1.02 | locus YBR021W, strain FUR4, stronger effect = lower value 1.09 | locus YBR023C, strain chs3, stronger effect = lower value 1.01 | locus YBR171W, strain sec66, stronger effect = lower value 1.03 | locus YBR229C, strain ROT2, stronger effect = lower value 0.996 | locus YBR231C, strain swc5, stronger effect = lower value 1.05 | locus YBR279W, strain paf1, stronger effect = lower value 1 | locus YCL011C, strain gbp2, stronger effect = lower value 0.932 | locus YCL016C, strain dcc1, stronger effect = lower value 1.02 | locus YCL029C, strain bik1, stronger effect = lower value 0.974 | locus YCL069W, strain vba3, stronger effect = lower value 1 | locus YCR088W, strain abp1, stronger effect = lower value 1.01 | locus YDL005C, strain med2, stronger effect = lower value 1.01 | locus YDL035C, strain GPR1, stronger effect = lower value 1.01 | locus YDL040C, strain nat1, stronger effect = lower value 1.01 | locus YDL074C, strain BRE1, stronger effect = lower value 0.991 | locus YDL101C, strain DUN1, stronger effect = lower value 0.983 | locus YDL134C, strain PPH21, stronger effect = lower value 1 | locus YDL185W, strain tfp1, stronger effect = lower value 0.964 | locus YDL192W, strain arf1, stronger effect = lower value 0.988 | locus YDR001C, strain nth1, stronger effect = lower value 1.01 | locus YDR069C, strain doa4, stronger effect = lower value 1.01 | locus YDR101C, strain arx1, stronger effect = lower value 0.99 | locus YDR137W, strain rgp1, stronger effect = lower value 1.01 | locus YDR150W, strain NUM1, stronger effect = lower value 0.992 | locus YDR159W, strain sac3, stronger effect = lower value 1.02 | locus YDR162C, strain NBP2, stronger effect = lower value 0.997 | locus YDR195W, strain ref2 1 | locus YDR297W, strain sur2, stronger effect = lower value 1.01 | locus YDR318W, strain mcm21, stronger effect = lower value 1 | locus YDR334W, strain swr1, stronger effect = lower value 1.02 | locus YDR335W, strain msn5, stronger effect = lower value 1.02 | locus YDR388W, stronger effect = lower value 0.998 | locus YDR392W, strain spt3, stronger effect = lower value 1.03 | locus YDR502C, strain sam2, stronger effect = lower value 0.993 | locus YEL003W, strain gim4, stronger effect = lower value 1.02 | locus YEL037C, strain rad23, stronger effect = lower value 1.02 | locus YEL061C, strain CIN8 (second series), stronger effect = lower value 1.01 | locus YEL061C, strain CIN8, stronger effect = lower value 1 | locus YER015W, strain faa2, stronger effect = lower value 1.02 | locus YER016W, strain bim1, stronger effect = lower value 1.02 | locus YER110C, stronger effect = lower value 0.983 | locus YER111C, strain swi4, stronger effect = lower value 1.01 | locus YER155C, strain BEM2 (second series), stronger effect = lower value 1.04 | locus YER155C, strain BEM2, stronger effect = lower value 1 | locus YER167W, strain BCK2, stronger effect = lower value 0.997 | locus YFR010W, strain ubp6, stronger effect = lower value 1.03 | locus YGL078C, strain dbp3, stronger effect = lower value 0.997 | locus YGL086W, strain mad1, stronger effect = lower value 1 | locus YGL167C, strain pmr1, stronger effect = lower value 1.01 | locus YGL173C, strain kem1, stronger effect = lower value 1.03 | locus YGL227W, strain vid30, stronger effect = lower value 1.02 | locus YGL240W, strain doc1, stronger effect = lower value 1.01 | locus YGL248W, strain PDE1, stronger effect = lower value 1 | locus YGL253W, strain hxk2, stronger effect = lower value 1.02 | locus YGR078C, strain PAC10, stronger effect = lower value 0.983 | locus YGR135W, strain pre9, stronger effect = lower value 0.993 | locus YGR229C, strain SMI1, stronger effect = lower value 0.991 | locus YGR252W, strain gcn5, stronger effect = lower value 1.2 | locus YHR013C, strain ard1, stronger effect = lower value 1.01 | locus YHR027C, strain rpn1, stronger effect = lower value 1.01 | locus YHR030C, strain SLT2, stronger effect = lower value 0.998 and 0.962 | locus YHR079C, strain IRE1 (second series), stronger effect = lower value 0.985 | locus YHR079C, strain IRE1, stronger effect = lower value 0.949 | locus YHR094C, strain hxt1, stronger effect = lower value 0.986 | locus YHR129C, strain ARP1, stronger effect = lower value 0.984 | locus YHR142W, strain chs7, stronger effect = lower value 1.01 | locus YHR200W, strain rpn10, stronger effect = lower value 1 | locus YIL066C, strain RNR3, stronger effect = lower value 0.995 | locus YIL073C, strain SPO22, stronger effect = lower value 0.874 | locus YIL125W, strain kgd1, stronger effect = lower value 0.956 | locus YIR030C, strain dcg1, stronger effect = lower value 0.998 | locus YJL092W, strain hpr5, stronger effect = lower value 1.02 | locus YJL095W, strain BCK1 (second series), stronger effect = lower value 1.01 | locus YJL095W, strain BCK1, stronger effect = lower value 0.972 and 0.992 | locus YJL115W, strain asf1, stronger effect = lower value 1.01 | locus YJL129C, strain trk1, stronger effect = lower value 1.03 | locus YJL134W, strain LCB3, stronger effect = lower value 0.993 | locus YJL154C, strain vps35, stronger effect = lower value 1.02 | locus YJL164C, strain tpk1, stronger effect = lower value 1 | locus YJL166W, strain qcr8, stronger effect = lower value 0.989 | locus YJL168C, strain set2, stronger effect = lower value 0.993 | locus YJL187C, strain SWE1 (second series), stronger effect = lower value 0.966 | locus YJR043C, strain POL32, stronger effect = lower value 0.982 | locus YJR066W, strain TOR1, stronger effect = lower value 0.962 | locus YJR075W, strain HOC1, stronger effect = lower value 0.985

Reference: PubChem BioAssay AID1159580 (chemical genetic matrix, 2015)
